p53ts 32C tox = qHTS Screen for Compounds that Selectively Target Cancer Cells with p53 Mutations: Cytotoxicity of p53ts Cells at the Permissive Temperature; AID 924, 2007; H1299-p53A138V at 32C, ATP luminescence viability, 24 h; Potency, µM (top dose mostly 46.1 µM), usual class: cytotoxic; 130,000 compounds, 0.93% hits; further: nearly all actives have a fitted effect of over 55% in size
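Viability by ATPlite luminescence after 24 h compound treatment (up to 46 uM) at the permissive 32C. Cells are H1299 carrying p53 A138V. Scale runs from DMSO basal to 100 uM tamoxifen as full kill; AC50 from Hill fits.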
ERK AVP inh = qHTS Assay for Inhibitors of the ERK Signaling Pathway using a Homogeneous Screening Assay; HEK293-V1b, vasopressin-stimulated pERK AlphaScreen; Potency, µM (top dose mostly 57.5 µM), actives largely listed as inhibitors; 72,000 compounds, 0.99% hits; AID 995, 2007; further: nearly all actives have a fitted effect of over 55% in size
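HEK293 cells stably expressing V1b receptor, seeded overnight in 1% FBS, were treated with compounds for 30 min at 37C, then stimulated 5 min with 25 nM vasopressin; phospho-ERK read by AlphaScreen SureFire after lysis.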
IkB sig inh = IkB Signaling; Potency, µM (top dose mostly 57.1 µM); 110,000 compounds, 0.04% hits; ABC-DLBCL IkBa-CBG/CBR dual luciferase ratio, 4 h; response scale: scaled: untreated 0%, proteasome inhibitor 100%; active means well fitted curve in the direction sought with a large enough effect in the signal ratio, not every such curve was filed as active; inconclusive means small, poorly fitted or top-dose-only effect, or a change in a side signal; the % refers to the signal ratio;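 further: the direction sought is a rising ratio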
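Luminescence ratio of IκBα-fused green versus native red beetle luciferase in OCI-Ly3 cells, 4 h post-doxycycline with compound; red signal alone, scaled from basal (0%) to zero light (-100%), flagged nonspecific or cytotoxic effects.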
p53ts 39C tox = qHTS Screen for Compounds that Selectively Target Cancer Cells with p53 Mutations: Cytotoxicity of p53ts Cells at the Nonpermissive Temperature; 130,000 compounds, 1.5% hits; H1299-p53A138V viability at 39C, ATP luminescence, 24 h; Potency, µM (doses to about 46.1 µM), most hits filed as cytotoxic; further: nearly all actives have a fitted effect of over 55% in size
Peg3 imprint = qHTS Assay for Compounds that Induce Erasure of Genomic Imprints; mouse ES Peg3-LacZ reporter, beta-gal luminescence, 40 h; Potency, µM (series often up to 60.7 µM), actives largely listed as activators; 110,000 compounds, 0.02% hits; AID 1948, 2009
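Imprint erasure is scored as LacZ activity from the silenced maternal Peg3 allele in feeder-free female ES cells cultured 40 h with LIF. Luminescence is normalized to in-plate negative controls and fitted to the Hill equation.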
Hits are given with their value; [ ] = another dose, or the depositor's remark. Most compounds without a hit are left out; they make up all but 2.3% or so of the library. Unless noted, the call rests on the fitted dose curve; in most records, active means well fitted curve in the direction sought with a large enough effect; inconclusive means small, poorly fitted or top-dose-only effect, or another doubt; inactive means no such curve, though single readings can be large; an effect the other way counts as inactive or inconclusive.

`CN1CCN(C(c2cccnc2)c2ccc3cccnc3c2O)CC1` (stereo not drawn) gave p53ts 32C tox inactive, ERK AVP inh inconclusive, IkB sig inh inconclusive, p53ts 39C tox 13µM and Peg3 imprint inactive.
Screening Cc1ccc(S(=O)(=O)N[C@@H](Cc2ccccc2)C(=O)CCl)cc1 returned p53ts 32C tox 6.31µM, ERK AVP inh inactive, IkB sig inh inconclusive, p53ts 39C tox 3.16µM and Peg3 imprint inactive.
`Cc1ccc(NC(=O)C(=O)NCC(c2cccnc2)N2CCOCC2)cc1Cl` (stereo not drawn) gave p53ts 32C tox inconclusive, IkB sig inh inconclusive, p53ts 39C tox 20µM and Peg3 imprint inactive[10.9 µM].
Screening CCCCCS(=O)(=O)CCCCCCCCCCn1c(-c2ccc(O)cc2)c(C)c2cc(O)ccc21 returned p53ts 32C tox inconclusive, ERK AVP inh inconclusive, p53ts 39C tox inactive and Peg3 imprint inactive.
Screening Cc1cc(C)c(-c2n[nH]c3c2C(c2ccccc2F)N(Cc2ccco2)C3=O)c(O)c1 (stereo not drawn) returned p53ts 32C tox inactive, IkB sig inh inconclusive, p53ts 39C tox 16µM and Peg3 imprint inactive[10.9 µM].
Screening COc1cccc(NC(=O)CSc2nnc(-c3cccc(OC)c3)o2)c1 returned p53ts 32C tox 13µM, IkB sig inh inconclusive, p53ts 39C tox 10µM and Peg3 imprint inactive[10.9 µM].
Cc1ccc(NC(=O)N(Cc2ccc3c(c2)OCO3)Cc2cc3cc4c(cc3[nH]c2=O)OCCO4)cc1 was read as p53ts 32C tox inactive, ERK AVP inh inactive, IkB sig inh inactive, p53ts 39C tox inactive and Peg3 imprint inactive.
Screening CCOC(=O)c1c(C2COc3ccccc3O2)csc1N (stereo not drawn) returned p53ts 32C tox inactive, ERK AVP inh 31.6µM, IkB sig inh inconclusive, p53ts 39C tox inconclusive and Peg3 imprint inactive.
Screening CN(C)c1nc(N)c(C(=O)Nc2cccnc2)nc1Cl returned p53ts 32C tox 12.6µM, ERK AVP inh inconclusive, p53ts 39C tox 5.01µM and Peg3 imprint inactive.
`CC[C@H](C)C(=O)O[C@@H]1CCC=C2C=C[C@H](C)[C@@H](CC[C@H]3C[C@@H](O)CC(=O)O3)[C@H]21` gave IkB sig inh inactive.
`COC(=O)[C@@H]1[C@@H](O)[C@]2(O)c3ccccc3O[C@]2(c2ccccc2)[C@H]1c1ccccc1` gave p53ts 32C tox inactive[9.22 µM], ERK AVP inh inactive[11.5 µM] and p53ts 39C tox inactive[9.22 µM].
For CN(C)C(=O)c1ccc(-c2nc(Nc3ccccc3)c3ccccc3n2)cc1 the results were p53ts 32C tox inconclusive, ERK AVP inh inconclusive, IkB sig inh inactive[11.4 µM], p53ts 39C tox inconclusive and Peg3 imprint inactive.
For O=c1oc2ccccc2cc1-c1cn2cc(Cc3cc(Cl)ccc3Cl)sc2n1 the results were p53ts 32C tox inactive, IkB sig inh inactive, p53ts 39C tox inactive and Peg3 imprint inactive[10.9 µM].
O=C(N/N=C\c1ccccc1O)c1ccccc1O was read as p53ts 32C tox 1.26µM, ERK AVP inh inconclusive, IkB sig inh inconclusive, p53ts 39C tox 2µM and Peg3 imprint inactive.
`O=C(Nc1ccccc1C(F)(F)F)c1cc2nc(-c3ccccc3)cc(-c3ccccc3)n2n1` gave p53ts 32C tox inactive, IkB sig inh inactive, p53ts 39C tox inactive and Peg3 imprint inactive[10.9 µM].
For O=C(O)/C=C(/C(=O)O)[C@]12CCN3CC4=CCO[C@@H]5CC(=O)N[C@@H]1[C@H]5[C@H]4C[C@H]32 the results were p53ts 32C tox inactive[9.22 µM], ERK AVP inh inactive[11.5 µM], IkB sig inh inactive[11.4 µM] and p53ts 39C tox inactive[9.22 µM].
`Cc1cccc(NS(=O)(=O)c2ccc(Cl)c(C(=O)O)c2)c1` gave p53ts 32C tox inactive and p53ts 39C tox inactive.
For COc1cc(NC(=O)c2ccccc2)cc(OC)c1 the results were p53ts 32C tox inactive, ERK AVP inh inactive, IkB sig inh inactive, p53ts 39C tox inactive and Peg3 imprint inactive.
Screening CCSc1ncc(Cl)c(C(=O)Nc2ccc(S(=O)(=O)N(C)c3ccccc3)cc2)n1 returned p53ts 32C tox inactive, IkB sig inh inactive, p53ts 39C tox inactive and Peg3 imprint inactive[10.9 µM].
Screening COc1ccccc1OCc1nnc(SCC(=O)c2cc(Cl)ccc2OC)o1 returned p53ts 32C tox inactive, ERK AVP inh 32µM, IkB sig inh inconclusive, p53ts 39C tox inactive and Peg3 imprint inactive.
For O=C(Cn1ccc2ccccc2c1=O)N1CCN(Cc2ccc3c(c2)OCO3)CC1 the results were p53ts 32C tox inactive, ERK AVP inh inactive, IkB sig inh inactive, p53ts 39C tox inactive and Peg3 imprint inactive.
For CCOCCOCC the results were p53ts 32C tox inactive[1.84 µM], ERK AVP inh inactive, IkB sig inh inactive, p53ts 39C tox inactive and Peg3 imprint inactive.
Cc1ccc(C(C)C)c(OCC(=O)Nc2cc(-c3nc4ccccc4[nH]3)ccc2C)c1 was read as p53ts 32C tox inconclusive, IkB sig inh inconclusive, p53ts 39C tox 10µM and Peg3 imprint inactive[10.9 µM].
For Cc1ccsc1C(=O)Nc1ccc2c(c1)OCCO2 the results were p53ts 39C tox 14.1µM.
Screening NS(=O)(=O)c1cc2c(cc1Cl)=NC(CCC(=O)O)=NS=2(=O)O returned p53ts 32C tox inactive[9.22 µM], ERK AVP inh inactive[11.5 µM], IkB sig inh inactive[11.4 µM], p53ts 39C tox inactive[9.22 µM] and Peg3 imprint inactive[10.9 µM].
Nc1[nH]c(=S)[nH]c(=O)c1N=Nc1c(Br)cc(S(N)(=O)=O)cc1Br was read as p53ts 32C tox inactive[9.22 µM], ERK AVP inh inactive[11.5 µM], IkB sig inh inactive[11.4 µM], p53ts 39C tox inactive[9.22 µM] and Peg3 imprint inactive[10.9 µM].
For CC(C)(C)c1ccc(C(=O)Nc2nnc3n2CCS3)cc1 the results were p53ts 32C tox inconclusive, IkB sig inh inconclusive, p53ts 39C tox 13µM and Peg3 imprint inactive[10.9 µM].
`CCN(CC)CCOC(=O)c1ccc(NC(=O)CSc2cc(=O)n(CC)c3ccccc23)cc1` gave p53ts 32C tox inactive, IkB sig inh inactive, p53ts 39C tox 10µM and Peg3 imprint inconclusive.
Screening Clc1ccc(CSc2ncnc3c2ncn3[C@@H]2CCCCO2)cc1 returned p53ts 32C tox inactive[9.22 µM], ERK AVP inh inactive[11.5 µM], IkB sig inh inactive[11.4 µM], p53ts 39C tox inactive[9.22 µM] and Peg3 imprint inactive[10.9 µM].
For COc1cc(CNc2ccc(C)c(C)c2)cc(OC)c1OC the results were p53ts 32C tox inactive, ERK AVP inh 40µM, IkB sig inh inactive, p53ts 39C tox inactive and Peg3 imprint inactive.
For C/C=C\C1=C(CO)C(=O)[C@@H]2OC2C1=O (stereo partly drawn) the results were p53ts 32C tox inactive[9.22 µM], ERK AVP inh inactive[11.5 µM] and p53ts 39C tox inactive[9.22 µM].
Screening COc1ccccc1CNc1ncnc2ccc(-c3ccccc3OC)cc12 returned p53ts 32C tox inactive, ERK AVP inh 20µM, IkB sig inh inactive[11.4 µM], p53ts 39C tox inactive and Peg3 imprint inactive.
